High-throughput results from PubChem.
Sfp inh: inhibitors of Bacillus subtilis Sfp phosphopantetheinyl transferase. Q9F4F7. Potency, µM, without a hit: largest response in the series, negative = inhibition, usual class: inhibitors. 3.5% of 310,000 active. Biochemical Sfp PPTase activity, qHTS; active = well fitted curve in the direction sought with a large enough effect; inconclusive = small, poorly fitted or top-dose-only effect, or another doubt; inactive = no such curve, though single readings can be large; an effect the other way counts as inactive or inconclusive;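 note: the enzyme is Sfp with the accession as filed and its product quenches rhodamine fluorescence; potency is the fitted concentration of half-maximal effect; 0% = enzyme reaction without inhibitor and -100% = no enzyme wells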
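After 15 min at room temperature with compound, 15 nM Sfp received 5 uM rhodamine-CoA plus 12.5 uM BHQ-2-ybbR (50 mM Hepes pH 7.6, 10 mM MgCl2). Rate came from the fluorescence difference over 30 min, ex 525/em 598 nm.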
NPSR antagonist: blocks cAMP signaling of the human neuropeptide S receptor; Q6W5P4; CHO-NPSR cells, cAMP TR-FRET, antagonist mode; Potency, µM (highest dose often 38.3 µM), for inactives: at the highest dose activity change, negative = inhibition, actives largely listed as inhibitors; 1% of 220,000 active; active = well fitted curve in the direction sought with a large enough effect; inconclusive = small, poorly fitted or top-dose-only effect, or another doubt; inactive = no such curve, though single readings can be large; an effect the other way counts as inactive or inconclusive; note: potency is the fitted concentration of half-maximal effect; nearly all actives have a fitted effect of over 50% in size
GoLoco inh red: blocks human Gai1 binding to RGS12 GoLoco peptide, red readout; P63096; Gai1:RGS12 GoLoco peptide FP, rhodamine, 10 min; Potency, µM (doses to about 61.6 µM), for the others: at the highest dose activity, negative = inhibition, actives largely listed as inhibitors; 0.44% of 230,000 active; AID 880; active = well fitted inhibition curve with a large enough effect, not every such curve was filed as active; inactive = no such curve, though single readings can be large or run the other way; note: potency is the fitted concentration of half-maximal effect; nearly all actives have a fitted effect of over 30% in size
Target sequence (P63096 whole entry, looked up): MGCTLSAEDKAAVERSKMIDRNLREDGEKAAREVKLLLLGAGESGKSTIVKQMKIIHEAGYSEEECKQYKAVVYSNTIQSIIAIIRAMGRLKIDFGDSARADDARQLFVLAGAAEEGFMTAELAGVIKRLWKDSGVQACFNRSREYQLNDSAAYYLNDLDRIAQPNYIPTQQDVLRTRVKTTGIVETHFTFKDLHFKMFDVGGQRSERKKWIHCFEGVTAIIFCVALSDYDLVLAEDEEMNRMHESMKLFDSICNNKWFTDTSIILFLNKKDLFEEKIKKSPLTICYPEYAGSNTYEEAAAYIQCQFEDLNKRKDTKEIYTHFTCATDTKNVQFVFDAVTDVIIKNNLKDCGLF
ALDH1A1 inh: inhibitors of human aldehyde dehydrogenase 1A1; P00352; 7.3% of 220,000 active; Purified ALDH1A1, NADH fluorescence, propionaldehyde substrate; Potency, µM (highest dose often 75.3 µM), without a hit: top-dose activity, negative = inhibition, most hits filed as inhibitors; AID 1030;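 note: potency is the fitted concentration of half-maximal effect; plate controls were no enzyme wells and a reference inhibitor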
JMJD2E inh: JMJD2E (human) inhibition; JMJD2E catalytic domain, FDH-coupled NADH fluorescence (FDH is formaldehyde dehydrogenase); Potency, µM (series often up to 57.1 µM), for the others: at the top dose activity change, negative = inhibition, most hits filed as inhibitors; 1.6% of 230,000 active;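 note: potency is the fitted concentration of half-maximal effect; 0% = wells with enzyme and -100% = buffer wells without enzyme; nearly all actives have a fitted effect of over 50% in size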
Coupling enz: counter-screen for Giardia aldolase inhibitors: coupling enzyme system. 0.67% of 290,000 active. coupling enzyme system counterscreen, AmpLite Red fluorescence. activity change, negative = inhibition, % at 58.2 µM, hits read low; in the data active = activity change below about -30%
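Coupling enzymes only (glyceraldehyde-3-phosphate) + compound, at 57.5 uM final, 10 min RT; add substrate/coupling/AmpLite Red mix, 20 min RT; fluorescence ex 525/em 598 nm. Actives flag coupling-system interference.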
* hit, by the source's call; ? = inconclusive; . = no result shown; [ ] = dose if it differs, or a comment. In the library only some 8.5% were active in any assay of this set; here they are far more common. Unless noted, calls come from the whole dose curve; as a rule, active = well fitted inhibition curve with a large enough effect (not every such curve was filed as active); inconclusive = small, poorly fitted or top-dose-only effect, or another doubt; inactive = no such curve, though single readings can be large or run the other way. Unless noted, % is set by controls: 0 for no effect and ±100 for the full control effect.

SMILES | Sfp inh | NPSR antagonist | GoLoco inh red | ALDH1A1 inh | JMJD2E inh | Coupling enz
Cc1c(Cc2ccccc2)sc(/N=C/c2c(O)ccc3ccccc23)c1C(N)=O | 35.5µM* | -2.3% | 233.8% | ? | ? | -11.8
CC(=O)c1cccc(N2C(=NC(=O)C3CCCCC3)SC3CS(=O)(=O)CC32)c1 (stereo unspecified) | 10.6% | . | . | . | . | -3.2
CS(=O)(=O)N(CC(=O)NCc1ccccn1)Cc1ccc(Cl)cc1 | 1.7% | 1.4%[46.1 µM] | -5.9% | 7.94µM* | 14.2% | 1.7
Cc1ccc2c(c1)C(=O)C(=O)N2CCCOc1ccccc1 | 20.6% | -2.3% | 5.7% | 0.112µM* | 3.2% | -0.2
CCc1c(O)cc2n(c1=O)-c1ccc(Cl)cc1C2(C)C | 22.8% | 5.2%[46.1 µM] | 7.2% | 28.2µM* | 0.0% | 1.8
CC(=O)N/C(=C\c1ccccc1)C(=O)OCc1ccc(F)cc1 | 12.9% | . | . | . | . | .
CCCOC(=O)Nc1sc2c(c1C(N)=O)CCCC2 | 8.7% | 11.7% | 23.2% | 1.6% | -14.4% | 1.0
Cc1n(N)c2ccccc2[n+]1CC(=O)c1ccccc1 | 5.8% | -14.2% | 16.3% | 4.6% | -15.2% | 2.5
O=C(NCCCO)/C(=C\c1cn(-c2ccccc2)nc1-c1cccnc1)NC(=O)c1ccccc1 | 13.8% | -4.3% | 4.6% | 1.78µM* | -3.2% | 1.2
S=C(NC1CCCCC1)N(CCc1ccccc1)CCc1ccccc1 | 5.2% | 22.7%[46.1 µM] | . | -5.3% | -8.1% | 0.4
CCOC(=O)C1(CC2CCCCO2)CCN(Cc2cc3ccccc3[nH]2)CC1 (stereo unspecified) | 13.0% | -4.6% | 15.5% | 1.26µM* | 3.3% | -0.5
CS(=O)(=O)N(CC(=O)O)Cc1ccccc1 | . | . | -4.1%[14.2 µM] | -5.9%[13.5 µM] | . | .
O=S(=O)(Nc1cc(O)cc2cccnc12)c1ccc(Cl)s1 | -25.0% | . | . | . | . | -63.9*
Cc1ccc(-n2nnnc2Sc2ccc(S(=O)(=O)NCCN(C)C)cc2[N+](=O)[O-])cc1 | 18.2% | 14.5% | 4.1% | ? | 1.5% | -3.4
Cc1nnc(SCCn2c(Br)nc3c2c(=O)[nH]c(=O)n3C)s1 | 18.6% | -18.4%[46.1 µM] | 2.8% | 7.94µM* | 3.0% | 0.2
COc1ccc(-n2nnnc2SCc2nc3ccccc3s2)cc1 | -2.6% | -19.0%[46.1 µM] | 184.2% | ? | -9.9% | 0.5
C=CCN1CCc2cc(O)c(O)cc2[C@H](c2ccccc2)C1 | ? | . | 5.2% | -4.8% | 25.1µM* | -3.0
Cc1nc([N+](=O)[O-])c(Sc2nc3ccc([N+](=O)[O-])cc3[nH]2)n1Cc1ccccc1 | -6.9% | -49.9% | 8.6% | 7.51µM* | 6.7% | 2.6
CC(=O)Nc1ccc(SCC(CC(C)C)N2CCN(CCc3ccccc3)CCC2=O)cc1 (stereo unspecified) | -21.9% | . | . | . | . | 0.9
O=C(NCCc1nnc2ccc(NCCCN3CCOCC3)nn12)c1ccccc1F | 15.3% | . | . | . | . | 0.8
CCOC(=O)c1c(NC(=O)Cc2cccs2)sc(C(=O)NC2CCCCC2)c1C | 21.9% | ? | -9.4% | 6.4% | 1.5% | 1.0
COc1ccc(C)cc1-n1nnnc1SCC1CCCO1 (stereo unspecified) | -6.1% | -6.4%[46.1 µM] | -1.4% | 12.6µM* | 7.3% | 7.1
C=C(C)CNC(=S)N1CCNC(=O)C1CC(=O)OC (stereo unspecified) | 8.8% | 3.5% | 2.5% | -14.7% | 11.8% | 3.5
O/N=C/c1ccc2ccccc2n1 | -9.8% | 5.9% | -3.3% | . | -4.8% | 1.1
CCCCC(CC)COP(=O)(OCC(CC)CCCC)OCC(CC)CCCC (stereo unspecified) | . | . | -29.9% | -4.5% | . | .
CCOc1ccc(-c2nnn(CC(=O)c3ccc4c(c3)OCCO4)n2)cc1 | -8.3% | -15.4%[46.1 µM] | 36.8% | ? | -13.5% | 1.8
COc1ccccc1/C=C/C1C(C(=O)OCC(C)C)=C(C)N=C2SCCC(=O)N21 (stereo unspecified) | 5.6% | -53.3% | -0.2% | 22.4µM* | -8.1% | -0.5
Cc1ccc(-c2[nH]ncc2CN2CCN(C(=O)c3cccs3)CC2)cc1C | -10.4% | . | . | . | . | 0.1
N#Cc1c(-c2ccccc2)cc(-c2cccs2)nc1SCC(=O)O | 56.2µM* | . | . | . | . | 20.8
Cc1cc([N+](=O)[O-])c2c(c1C)C1C=CCC1C(c1ccccn1)N2 (stereo unspecified) | ? | -22.2% | 18.4% | 8.91µM* | ? | -16.4
